The whole screen tested about 360,000 compounds, of which about 80 (0.02%) were called active.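 Rule for the calls: active = activation above the run cutoff, the mean activation of all test compounds plus 3 SD (cut at about 40% in these data); inactive = the rest.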 The list comes from a sample in which actives are over-represented; it also holds similar structures and randomly drawn compounds.
Experiment: nonselective calcium activators in parental CHO-K1 cells, primary screen, counter-screen for M1 PAM project, cell-based, Fluo-8 calcium fluorescence, full deck, 1536-well (AID 602247);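 note: peak over basal fluorescence ratio in a 140 s read after ATP addition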
Details: parental CHO-K1, ATP EC20, Fluo-8 calcium fluorescence; at 3 µM; hits give high values; 0% at ATP EC20, 100% at ATP max

Row | Structure (SMILES) | activation
1 | CCOc1cc(C2C(C(=O)OC(C)C)=C(C)NC3=C2C(=O)CCC3)cc([N+](=O)[O-])c1O (centres undefined) | 14.9% (inactive)
2 | Cc1ccc(C(=O)N[C@H](C(=O)N2CCN(c3ncccn3)CC2)C(C)C)cc1 | 21.1% (inactive)
3 | CC(C)C[C@@H]1COc2cc(N3CCC[C@@H]3CO)ccc2S(=O)(=O)N1 | 4.5% (inactive)
4 | O=[N+]([O-])c1ccc(N2CCN(c3ccc(F)cc3)CC2)cn1 | -7.83% (inactive)
5 | C#CCCOC(=O)N1C2=NC(C(=O)OC)=C(C(=O)OC)[C@@H]3N(C)c4ccc(OC)cc4[C@]23C[C@H]1C(=O)OC | -12.8% (inactive)
6 | CN(C)/C=C(\C#N)C(=O)c1cccnc1Oc1ccc(F)cc1F | 13.9% (inactive)
7 | O=C(Nc1ccccc1)c1nnsc1S(=O)(=O)c1ccc(Cl)cc1 | -4.32% (inactive)
8 | CC1(C)CC2CC(C)(CN2c2ncnc3ccc(Br)cc23)C1 (centres undefined) | 17.9% (inactive)
9 | Nc1nc(SCC(=O)Nc2ccc(Cl)cc2C(F)(F)F)n[nH]1 | 5.7% (inactive)
10 | Cc1ccc(C)c(OCCC(=O)Nc2cccc(S(=O)(=O)N3CCCC3)c2)c1 | 10.7% (inactive)
11 | Cc1cc(C(=O)CC#N)c(C)n1CC(F)(F)F | 13.3% (inactive)
12 | COc1ccc(OC)c(C(=O)NC(CC(N)=O)c2ccc(N3CCC(N4CCCCC4)CC3)c([N+](=O)[O-])c2)c1 (centres undefined) | 26.1% (inactive)
13 | O=C(CN1C(=O)c2ccc([N+](=O)[O-])cc2C1=O)Nc1nnc(C2CC2)s1 | 1.72% (inactive)
14 | CCN(CC)Cc1cc(C(C)=O)ccc1O | -6.07% (inactive)
15 | CC(NC(=O)c1cc2cc(Cl)ccc2oc1=N)c1ccccc1 (centres undefined) | 4.16% (inactive)
16 | Cc1ccc(C)c(NC(=O)c2cc(-c3cc(C)cc(C)c3O)n[nH]2)c1 | -21.6% (inactive)
17 | C=CCn1c(COc2ccccc2F)nnc1SCC(=O)N1CC(=O)Nc2ccccc21 | 15.7% (inactive)
18 | O=S(=O)(c1cccc(C(F)(F)F)c1)N1c2ccccc2-n2cccc2C1c1cccnc1 (centres undefined) | 10.8% (inactive)
19 | Cc1ccc(OC(=O)c2cncc(Br)c2)c(C)c1 | -0.46% (inactive)
20 | O=S(=O)(NCc1ccc2c(c1)OCO2)c1cccc2nsnc12 | -1.4% (inactive)
21 | O=C(NC1CCCC1)C(c1ccc(N2CCOCC2)cc1)N(C(=O)c1ccco1)c1ccccc1F (centres undefined) | 4.16% (inactive)
22 | O=C(c1ccc(=O)[nH]c1)N(Cc1ccco1)C1(C(=O)NC2CCCCC2)CCCCC1 | 7.15% (inactive)
23 | O=C(CN1CCN(C(=S)NC2CCCC2)CC1)Nc1ccc(Oc2ccccc2)cc1 | -1.33% (inactive)

Row | Structure (SMILES) | activation
24 | COCCn1c(=O)[nH]c2cc(C(=O)NCc3cccnc3)ccc2c1=O | 6.89% (inactive)
25 | COc1ccc(C2=NOC(Cn3nc(C(=O)NCc4ccc5c(c4)OCO5)cc3-c3ccccc3)C2)cc1 (centres undefined) | 14.9% (inactive)
26 | CCC(=O)c1ccc(OCC(=O)N(CC)CC2COc3ccccc3O2)cc1 (centres undefined) | 15.6% (inactive)
27 | O=C(OCC(=O)N1CCCCCC1)c1ccc(Cl)nc1 | 21.8% (inactive)
28 | COc1ccc(C(=O)N2CCC(C(=O)Nc3ccc(C)cc3)CC2)cc1 | 28.6% (inactive)
29 | COC(=O)c1cc(S(=O)(=O)NC2CCN(Cc3ccccc3)CC2)cn1C | 3.07% (inactive)
30 | Cc1ccc(C)c(NC(=O)C2CC(=O)N(C(C)C)C2)c1 (centres undefined) | 12.2% (inactive)
31 | COc1ccc(NC(=O)c2sc(N3CCOCC3)nc2-c2ccccc2)c(OC)c1 | 44.6% (active)
32 | Cc1ccc(-c2nnc(Nc3ccc(C(=O)N(C)C)cc3)c3ccccc23)cc1S(N)(=O)=O | -6.44% (inactive)
33 | CCOC(=O)c1ccc(N2C(=O)CC(Sc3nc(O)c(CC)c(=O)[nH]3)C2=O)cc1 (centres undefined) | 11.8% (inactive)
34 | Cc1c(Br)c([N+](=O)[O-])nn1C(C)C(=O)Nc1nccs1 (centres undefined) | 3.45% (inactive)
35 | CCC(C(=O)Nc1ccc(C(C)C)cc1)c1ccccc1 (centres undefined) | 7.1% (inactive)
36 | COC(=O)Cn1cnc2scc(-c3ccc(C)c(C)c3)c2c1=O | 12.6% (inactive)
37 | COc1ccc(C2/C=C\CN(S(=O)(=O)c3cccs3)CC(=O)N2Cc2ccc(F)cc2)cc1 (centres undefined) | -11.5% (inactive)
38 | O=C(CN1C(=O)NC2(CCCC2)C1=O)Nc1cc(C(F)(F)F)ccc1N1CCOCC1 | -14.5% (inactive)
39 | COc1cccc(-c2nc3n(n2)C(c2ccccc2Cl)C(C(N)=O)=C(C)N3)c1 (centres undefined) | 3.28% (inactive)
40 | C=CCOc1ccccc1NC(=O)CN1C(=O)CNC1=O | 13.6% (inactive)
41 | CCOC(=O)c1c(C)n(C)c2ccc(OC)c(NC(=O)CN3CCC4(CC3)OCCO4)c12 | 7.82% (inactive)
42 | Cc1cccc(N2C(=O)C3C(c4ccccc4)OC4(C(=O)c5ccccc5C4=O)C3C2=O)c1 (centres undefined) | 10.9% (inactive)
43 | CCCNC(=S)N1CCCC(c2nc3ccccc3[nH]2)C1 (centres undefined) | 14.2% (inactive)
44 | CC1(C(=O)NS(=O)(=O)c2cccs2)CCN1C(=O)Cc1ccc(-c2ccccc2)cc1 (centres undefined) | 13% (inactive)
45 | CCCCOc1ccc(C(=O)NCC(=O)OCC(=O)c2c(N)n(C)c(=O)n(C)c2=O)cc1 | -1.27% (inactive)
46 | C/C(=N/NC(=O)CSc1ccccn1)c1ccc([N+](=O)[O-])cc1 | 22.4% (inactive)

Row | Structure (SMILES) | activation
47 | COC(=O)c1ccccc1NC(=O)C1(S(=O)(=O)c2ccc(Cl)cc2)CC1 | -15% (inactive)
48 | CCOc1ccccc1N1CCN(C(=S)Nc2ccc(S(N)(=O)=O)cc2)CC1 | 17.3% (inactive)
49 | CCn1c(O)c(N=NC2=NC(=O)CS2)c2cc(C)ccc21 | -3.3% (inactive)
50 | CC(C)COc1ccc(C(=O)OCC(=O)NCCC2=CCCCC2)cc1 | 0.12% (inactive)
51 | CC(C)C(=O)N1CC(=O)Nc2ccc(F)cc2C1c1ccc(F)cc1 (centres undefined) | 3.77% (inactive)
52 | Cc1ccc(N2CCN(c3ccc(C)cc3)C2c2ccccn2)cc1 | -7.38% (inactive)
53 | COc1ccc(N2CC(C(=O)NCCS(=O)(=O)N3CCN(c4ccccc4)CC3)CC2=O)cc1 (centres undefined) | -1.18% (inactive)
54 | COc1ccc(NC(=O)CNc2cc(S(=O)(=O)N3CCOCC3)ccc2N2CCOCC2)c(OC)c1 | 9.94% (inactive)
55 | O=c1cc(CN2CCN(S(=O)(=O)/C=C/c3ccccc3)CC2)c2ccc(O)cc2o1 | -3.7% (inactive)
56 | CC(OC(=O)CNC(=O)c1cccc(F)c1)C(=O)NC1CCCCC1C (centres undefined) | 10.1% (inactive)
57 | O=C1c2cccc3cccc(c23)C(=O)N1c1cccc(O)c1 | 12.7% (inactive)
58 | O=C(CSc1nnnn1-c1ccc2c(c1)CCC2)Nc1ccc2c(c1)OCCO2 | -11.2% (inactive)
59 | O[C@H]1CN(Cc2cccs2)[C@@H](c2ccc(Cl)cc2)C[C@@H]1n1cc(C2CC2)nn1 | 1.81% (inactive)
60 | O=C(CCS(=O)(=O)c1ccccc1Cl)Nc1ccc(S(=O)(=O)Nc2ncccn2)cc1 | 7.81% (inactive)
61 | Cc1cccc([C@H]2[C@@H]3C=CC[C@@H](C)[C@@H]3C(=O)N2Cc2ccccc2)c1 | -0.48% (inactive)
62 | Cc1ccc(N2C(=O)CC(N3CCSCC3)C2=O)c(C)c1 (centres undefined) | 0.16% (inactive)
63 | CCCC(C(=O)NC1CCCC1)N(C(=O)Cn1nnc(-c2ccc(C)o2)n1)c1cccc(O)c1 (centres undefined) | 13.1% (inactive)
64 | CN(C)CCCOc1ccc(-c2ccc3nccn3c2)cn1 | 15.7% (inactive)
65 | Cc1cc(C)c(S(=O)(=O)N(C)CC(=O)NCC2CCCO2)c(C)c1 (centres undefined) | -22.7% (inactive)
66 | COc1cc(OC)cc(C(=O)NNC(=O)CNC(=O)c2ccc(Br)o2)c1 | -26.2% (inactive)
67 | O=C(Nc1ccc(Br)cc1F)C1CC(=O)N(C2CCCCC2)C1 (centres undefined) | 9.78% (inactive)
68 | O=C(NCc1ccccc1)C(c1ccco1)N(C(=O)c1csnn1)c1ccccc1F (centres undefined) | -7% (inactive)
69 | CC(C)NC(=O)NC(=O)CSc1nnc(-c2ccccc2F)n1N | 30% (inactive)

Row | Structure (SMILES) | activation
70 | CCOc1ccc(S(=O)(=O)N(CC(=O)O)c2ccccc2)cc1 | 12.9% (inactive)
71 | Cc1ccc(C)c2[nH]c(=O)c(CN(Cc3cccnc3)C(=S)NCc3ccco3)cc12 | -16.3% (inactive)
72 | O=C(CSCc1ccccc1Cl)NNC(=O)c1ccccc1 | 2.85% (inactive)
73 | CC(=O)O[C@H]1CC[C@@]2(C)[C@@H](CC[C@@H]3[C@@H]2CC[C@]2(C)[C@@H](C(C)(C)O)C[C@@H]32)C1 | 4% (inactive)
74 | CCN1C(=NCC(C)C)N[C@@H](CCc2ccccc2)[C@H](C(=O)NCC(C)C)[C@H]1C | 8.06% (inactive)
75 | Cc1ccc(/C=C2\CCn3c2nc2cc(C(=O)O)ccc2c3=O)c(C)c1 | 17.1% (inactive)
76 | Cc1ccc(CC(=O)Nc2cccc(C#N)c2)cc1 | 18.7% (inactive)
77 | COc1ccc(C)cc1N(CC(=O)N1CCCC1)S(=O)(=O)c1ccccc1 | 9.46% (inactive)
78 | COc1cccc(NC(=O)C(=O)c2cn(CC(=O)N3CCOCC3)c3ccccc23)c1 | -2.46% (inactive)
79 | CCc1ccc(OCC(=O)NCC(c2ccc(Cl)cc2)N2CCCCC2)cc1 (centres undefined) | 11% (inactive)
80 | O=C(CC(NCCN1CCOCC1)C(=O)O)Nc1cccc(Cl)c1 (centres undefined) | 20.9% (inactive)
81 | Cc1nc2ccccn2c(=O)c1NC(=O)c1ccc(Br)o1 | 7.36% (inactive)
82 | C/C(CCc1ccccc1)=N\NC(=O)c1ccc(CN2CCOCC2)cc1 | 10.1% (inactive)
83 | Cc1ccc(NC(=O)C2(N3CCC3=O)CCCCC2)cc1 | 30.7% (inactive)
84 | COc1ccccc1N1CCC(N2CCN(CC(C)(C)C)C(CCO)C2)CC1 (centres undefined) | 15.1% (inactive)
85 | COc1cccc(CNCc2ccc3c(c2)OCO3)c1 | 18.7% (inactive)
86 | CC1CCCN(C(C(=O)Nc2ccc(C(C)C)cc2)c2ccc3c(c2)OCO3)C1 (centres undefined) | 10.5% (inactive)
87 | COc1cc(C(=O)OC(C)C(=O)NCC2CCCCC2)cc(NC(=O)c2ccco2)c1OC (centres undefined) | 7.38% (inactive)
88 | COc1cc(CNc2ncn[nH]2)ccc1OCc1ccccc1C | -0.62% (inactive)
89 | CCOC(=O)C1CCN(CCC(=O)Nc2cccc(C)c2)CC1 | -4.96% (inactive)

From PubChem BioAssay AID602247 (The Scripps Research Institute Molecular Screening Center, 2012)
